The test can be described thus: NCI Yeast Anticancer Drug Screen. Data for the rad52 strain (AID 147).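 Also: 0% = growth of vehicle-treated control cultures.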 Conditions: S. cerevisiae rad52 mutant growth inhibition, active compounds read high. On the procedure: Growth inhibition of yeast strains with defined genetic alterations is measured as a screen for potential anti-cancer activity. Selected strains with alterations in DNA damage repair or cell cycle control were exposed to compounds and growth inhibition was measured relative to vehicle treated controls. The strain used in this assay is rad52

About 79,000 compounds went through this panel and 15% of them were active in at least one assay; those are over-represented in the sample as a whole. A number with no mark means an inactive call. The source made the active and inactive calls. Rule as the data show it: active = growth inhibition above about 70%; inactive = the rest.

With `CCCCCCCC/C=C\CCCCCCCCN`, the growth inhibition is 4% (at 1.2 µM); 0% (at 3.7 µM); -10% (at 11.0 µM); 98% (active) (at 33.0 µM); 97% (active) (at 100.0 µM).
On to `CCCCCCC=C(C(=O)OCC)C(=O)OCC`, for which the growth inhibition is, setting by setting: (at 1.2 µM) -2%; (at 3.7 µM) 0%; (at 11.0 µM) -1%; (at 33.0 µM) 2%; (at 100.0 µM) 23%.
In the same order, the values of `O=C1C(=C2CCCC2)CCC1CN1CCCCC1` (stereo not given) are 3%, 16%, 20%, 64% and 96% (active).
Turning to `CC(=O)/C=C/c1cc([N+](=O)[O-])ccc1O`, the growth inhibition is, setting by setting: (at 1.2 µM) -47%; (at 3.7 µM) -33%; (at 11.0 µM) -9%; (at 33.0 µM) 79% (active); (at 100.0 µM) 97% (active).
In the same order, the values of `Cc1cc(C)c(S(=O)(=O)c2ccc(Cl)cc2)c(C)c1` are -3%, -4%, -2%, 7% and 29%.
As to `Cc1cc(C)c2[s+]snc2c1`, the growth inhibition (at 1.2 µM) is 12%; the growth inhibition (at 3.7 µM) is 7%; the growth inhibition (at 11.0 µM) is 16%; the growth inhibition (at 33.0 µM) was 29%; the growth inhibition (at 100.0 µM) was 54%.
Regarding `CC(C(=O)N1C(=O)N(C(=O)C(C)C(O)c2ccccc2)C2CCCCC21)C(O)c1ccccc1` (stereo not given), the growth inhibition runs as follows: (at 1.2 µM) 5%; (at 3.7 µM) 8%; (at 11.0 µM) 11%; (at 33.0 µM) 11%; (at 100.0 µM) 19%.
Consider `CC(=O)Oc1ccc2c(c1)Cc1cc(N3C(=O)C=CC3=O)ccc1-2`, for which the growth inhibition runs as follows: (at 1.2 µM) 10%; (at 3.7 µM) 29%; (at 11.0 µM) 73% (active); (at 33.0 µM) 96% (active); (at 100.0 µM) 95% (active).
